The values below come from PubChem BioAssay (NCI).

Molecules are shown by their SMILES. About 79,000 compounds went through this panel and 15% of them were active in at least one assay; those are over-represented in the sample as a whole. Values without a mark were called inactive. The source made the active and inactive calls. Cut-off read from the data, not from the text of the source: active = growth inhibition above about 70%; inactive = the rest. Where a SMILES comes first, the peptide text is derived from it. The star is where a group is joined. Boc = CC(C)(C)OC(=O)*

The nature of assay [1]: NCI Yeast Anticancer Drug Screen. Data for the rad50 strain (AID 155).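 Note: 0% = growth of vehicle-only cultures of the same strain.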 The conditions noted are these: S. cerevisiae rad50 strain growth inhibition; at 50.0 µM; stronger effect = higher value. Summed up: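 A DNA repair-deficient yeast mutant serves as the test organism; compound-induced growth inhibition is calculated against vehicle-treated cells.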
Assay [2] can be described thus: NCI Yeast Anticancer Drug Screen. Data for the mec2-1 strain (AID 157). Conditions: S. cerevisiae mec2-1 strain, at 50.0 µM, stronger effect = higher value. The gist of the method:
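Cells of the genetically defined mec2-1 yeast strain are incubated with test compound. Inhibition of growth is calculated against vehicle-treated controls.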

Assay [3] is described as follows: NCI Yeast Anticancer Drug Screen. Data for the sgs1 mgt1 strain (AID 161).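 Note: 0% = growth of cultures given vehicle only.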 Conditions: S. cerevisiae sgs1 mgt1 strain, at 50.0 µM, stronger effect = higher value. The gist of the method:
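Inhibition of yeast growth, normalised to vehicle-treated controls, is reported for a strain bearing genetic alterations in DNA damage repair.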

Assay [4] can be described thus: NCI Yeast Anticancer Drug Screen. Data for the cln2 rad14 strain (AID 165).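 Note: 0% = growth equal to vehicle treated cultures.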 Conditions: S. cerevisiae cln2 rad14 strain, at 50.0 µM, stronger effect = higher value. Summed up: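 The screen exposed genetically defined yeast (cln2 rad14) to test compounds and scored growth inhibition relative to vehicle-treated controls.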
A short description of assay [5]: NCI Yeast Anticancer Drug Screen. Data for the bub3 strain (AID 167). The conditions noted are these: S. cerevisiae bub3 mutant strain, at 50.0 µM, stronger effect = higher value. The gist of the method:
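Inhibition values come from growth of compound-treated mutant yeast normalised to vehicle-treated controls.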

A short description of assay [6]: NCI Yeast Anticancer Drug Screen. Data for the mlh1 rad18 strain (AID 175). The conditions noted are these: S. cerevisiae mlh1 rad18 strain growth inhibition; at 50.0 µM; stronger effect = higher value. Summed up:
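Compound-treated yeast growth, normalised to vehicle controls. Strain bears defined DNA repair mutations.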

Take `Nc1nnc(Sc2n[nH]c(=O)[nH]c2=O)s1`: the growth inhibition was -8.8% in assay [1]; -2.6% in assay [2]; -14.3% in assay [3]; -0.2% in assay [4]; -4.9% in assay [5]; -8.05% in assay [6].
Take `N=C(N)Cn1cnc2ccccc21`: the growth inhibition in assay [1] was -13.7%; in assay [2] it was -10.3%; in assay [3], -9.65%; in assay [4], 14.9%; in assay [5], 3.8%; in assay [6] it was -18.4%.
For `CC1=COC2(CC1)OC1CC3C4CCC5CC(O)CCC5(C)C4CCC3(C)C1C2C` (stereo not given), the growth inhibition was 72.5% (active) in assay [1]; 60% in assay [2]; 87.3% (active) in assay [3]; 45.5% in assay [4]; 39.5% in assay [5]; 83% (active) in assay [6].
As to `COC(=O)C(Cc1ccccc1)NC(=O)C(Cc1ccccc1)NC(=O)OC(C)(C)C` (stereo not drawn) (Boc-Phe-Phe-OMe; configuration not given here), the growth inhibition was -7.05% in assay [1]; -4.3% in assay [2]; -18.9% in assay [3]; -51% in assay [4]; 0.15% in assay [5]; -6.4% in assay [6].
In the case of `CC1=CCC(C(C)(C)NC(=O)c2ccccc2)C/C1=N/O` (stereo not given), the growth inhibition in assay [1] is -56.7%; in assay [2], -43%; in assay [3], -60.3%; in assay [4] it was -49.2%; in assay [5], -43.7%; in assay [6], -66.5%.
For `COc1nc2c(c(=O)n1C)N(C(C)=O)C1C(N2)OCC(OC(C)=O)C1OC(C)=O` (stereo not given), the growth inhibition in assay [1] is -13.4%; in assay [2] it was 8.65%; in assay [3], -2.55%; in assay [4] it was 5.45%; in assay [5], -7.6%; in assay [6], -32.1%.
As to `COc1ccc(NC(=O)Oc2ccc3c(C)cc(=O)oc3c2)c(OC)c1` (tested in a mixture with another compound), the growth inhibition in assay [1] is -3.7%; in assay [2], -6.2%; in assay [3] it was -22.6%; in assay [4], -19.7%; in assay [5], 1.8%; in assay [6], 12.3%.
As for `Cc1nc2ccccc2c(=O)n1C(C)(C)CCl`, the growth inhibition is 10.1% in assay [1]; 30.6% in assay [2]; 11.1% in assay [3]; -14.7% in assay [4]; 30.3% in assay [5]; 19.9% in assay [6].
Take `Oc1ccc(N2CCOCC2)cc1`: the growth inhibition is 0.45% in assay [1]; 16.8% in assay [2]; 3.05% in assay [3]; -32% in assay [4]; 25.6% in assay [5]; 8.5% in assay [6].
As for `Cc1ccc(C2[C@H]3C(=O)N(c4ccc(Cc5ccc(N6C(=O)[C@@H]7ON(c8ccccc8)C(c8ccc(C)cc8)[C@@H]7C6=O)cc5)cc4)C(=O)[C@H]3ON2c2ccccc2)cc1` (stereo not given in full), the growth inhibition in assay [1] is -23.9%; in assay [2], -17.9%; in assay [3], -8.1%; in assay [4], 26.9%; in assay [5], -5.75%; in assay [6] it was -10.8%.
For the compound `CCC(CC)C(=O)OCCOCCOC`, the growth inhibition in assay [1] is 30.2%; in assay [2] it was 11.8%; in assay [3], 14.9%; in assay [4], 7.9%; in assay [5] it was 23.6%; in assay [6] it was 36.9%.
`C=CCNC(=S)Nc1cccc(OC(=O)Nc2ccc(Cl)c(Cl)c2)c1`: the growth inhibition in assay [1] is -16.4%; in assay [2], -11.2%; in assay [3], -18.4%; in assay [4], -23.1%; in assay [5], 1%; in assay [6] it was -12.4%.
With `OCC1CCN(CCOCc2ccccc2)C1` (stereo not given), the growth inhibition in assay [1] is 9.25%; in assay [2], -0.4%; in assay [3], -2.3%; in assay [4], -32.5%; in assay [5], -7.05%; in assay [6], 7.6%.
Turning to `CC(=O)/C=C/c1ccc(C)cc1`, the growth inhibition in assay [1] was 27.1%; in assay [2], 9.9%; in assay [3], 8.75%; in assay [4] it was 4.15%; in assay [5], 20.6%; in assay [6] it was 10.7%.
Take `Cc1cc2c(c3oc(C4(C)OC4C4OC4C)cc(=O)c13)C(=O)c1c(O)c(C3CC(C)(N(C)C)C(O)C(C)O3)cc(C3CC(N(C)C)C(O)C(C)O3)c1C2=O` (stereo not given): the growth inhibition in assay [1] was 88.6% (active); in assay [2], 92.2% (active); in assay [3], 90.7% (active); in assay [4] it was 88.8% (active); in assay [5] it was 89.2% (active); in assay [6], 87.5% (active).
As to `C[N+]12C=CC=C1C(N1CCCC1)c1sc(-c3ccc(Cl)cc3)cc12` (stereo not given), the growth inhibition in assay [1] is 7.9%; in assay [2], -11.3%; in assay [3], 22%; in assay [4], 7.3%; in assay [5], 0.55%; in assay [6], 16.4%.
Take `CC(C)CC(CC(C)C)OB(OC(CC(C)C)CC(C)C)OC(CC(C)C)CC(C)C`: the growth inhibition is -27.8% in assay [1]; -15.3% in assay [2]; -14.6% in assay [3]; 10.9% in assay [4]; -0.3% in assay [5]; -7.8% in assay [6].
With `N#C/C(=C(\O)C(=O)O)c1ccc(-c2cccc3ccccc23)cc1`, the growth inhibition in assay [1] was 29.6%; in assay [2], 0.6%; in assay [3], -17.9%; in assay [4], 1.9%; in assay [5] it was 16.7%; in assay [6], 26.9%.
Regarding `CCCNS(=O)(=O)c1ccccc1C(=O)NC1CCCCC1`, the growth inhibition in assay [1] was 3.25%; in assay [2], -9.9%; in assay [3], 4.05%; in assay [4], 10.8%; in assay [5], -19.7%; in assay [6] it was 22.2%.
Consider `CCn1c(=NC(=O)c2ccccc2O)sc2ccccc21`, for which the growth inhibition is 16.5% in assay [1]; 4% in assay [2]; 2.15% in assay [3]; 17.9% in assay [4]; -5.7% in assay [5]; -3.05% in assay [6].
